For some of these results: Measured potencies and affinities stand elsewhere.
What was measured:
Parameters in all cases: scale not given: direction of the effect not stated beside the values
[1] = biological target: Protein translocase subunit SecA (Escherichia coli (strain K12)) (UniProt P10408); experiment: Assay to Identify E. coli SecA ATPase Inhibitors; type: functional; settings: 30 µM
[2] = biological target: T1, Ubiquitin-activating enzyme e1, putative (Leishmania donovani (strain BPK282A1)) (UniProt E9BSI1); experiment: Leishmania donovani Ubiquitin Activating Enzyme (LdE1); type: functional; settings: 30 µM
T1 sequence (whole entry): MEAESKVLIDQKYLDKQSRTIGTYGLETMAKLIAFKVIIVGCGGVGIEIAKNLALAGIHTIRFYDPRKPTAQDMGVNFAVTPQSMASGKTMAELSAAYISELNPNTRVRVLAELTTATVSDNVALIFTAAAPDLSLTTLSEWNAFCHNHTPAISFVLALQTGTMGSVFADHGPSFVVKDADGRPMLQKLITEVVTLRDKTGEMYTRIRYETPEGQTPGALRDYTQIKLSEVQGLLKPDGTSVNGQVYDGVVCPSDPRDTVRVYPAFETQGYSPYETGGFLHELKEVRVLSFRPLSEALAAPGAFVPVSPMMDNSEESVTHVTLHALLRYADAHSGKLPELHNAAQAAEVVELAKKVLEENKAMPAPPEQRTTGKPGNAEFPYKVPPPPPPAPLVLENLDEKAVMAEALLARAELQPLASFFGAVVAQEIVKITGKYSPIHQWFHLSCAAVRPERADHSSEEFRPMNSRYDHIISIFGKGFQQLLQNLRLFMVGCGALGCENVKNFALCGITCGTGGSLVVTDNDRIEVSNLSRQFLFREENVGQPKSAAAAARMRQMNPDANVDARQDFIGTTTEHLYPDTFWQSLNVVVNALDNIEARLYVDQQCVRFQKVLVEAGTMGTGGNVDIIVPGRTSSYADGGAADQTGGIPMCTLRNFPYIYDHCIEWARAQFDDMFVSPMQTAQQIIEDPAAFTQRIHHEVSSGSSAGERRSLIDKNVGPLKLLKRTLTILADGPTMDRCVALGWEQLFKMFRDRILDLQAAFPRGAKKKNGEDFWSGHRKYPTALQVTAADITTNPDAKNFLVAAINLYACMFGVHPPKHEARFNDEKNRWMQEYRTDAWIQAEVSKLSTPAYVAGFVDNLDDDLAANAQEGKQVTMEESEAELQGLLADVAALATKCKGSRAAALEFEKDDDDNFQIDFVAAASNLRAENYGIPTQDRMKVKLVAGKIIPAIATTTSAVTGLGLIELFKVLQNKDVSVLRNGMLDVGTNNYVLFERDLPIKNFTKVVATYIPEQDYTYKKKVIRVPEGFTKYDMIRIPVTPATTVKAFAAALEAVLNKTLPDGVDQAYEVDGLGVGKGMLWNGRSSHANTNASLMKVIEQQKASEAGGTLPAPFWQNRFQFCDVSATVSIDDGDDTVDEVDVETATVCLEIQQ

[3] = biological target: AMP-activated protein kinase, AMPK (Homo sapiens) (UniProt P54646+O43741+P54619+Q9UGJ0+Q9Y478+Q13131+Q9UGI9); experiment: AMP-dependent Kinase enzyme assay. An in vitro enzyme assay that detects ADP turnover that is directly proportional to AMPK activity. This uses naive AMPK that is activated during the assay with MK-8722; type: functional; settings: 30 µM
[4] = biological target: Sialic acid-binding Ig-like lectin 9 (Homo sapiens) (UniProt Q9Y336); experiment: Hs-Siglec9 ALPHAscreen SOP 20170721; settings: 10 µM
Sequence of Sialic acid-binding Ig-like lectin 9 (Homo sapiens) (Q9Y336 whole entry): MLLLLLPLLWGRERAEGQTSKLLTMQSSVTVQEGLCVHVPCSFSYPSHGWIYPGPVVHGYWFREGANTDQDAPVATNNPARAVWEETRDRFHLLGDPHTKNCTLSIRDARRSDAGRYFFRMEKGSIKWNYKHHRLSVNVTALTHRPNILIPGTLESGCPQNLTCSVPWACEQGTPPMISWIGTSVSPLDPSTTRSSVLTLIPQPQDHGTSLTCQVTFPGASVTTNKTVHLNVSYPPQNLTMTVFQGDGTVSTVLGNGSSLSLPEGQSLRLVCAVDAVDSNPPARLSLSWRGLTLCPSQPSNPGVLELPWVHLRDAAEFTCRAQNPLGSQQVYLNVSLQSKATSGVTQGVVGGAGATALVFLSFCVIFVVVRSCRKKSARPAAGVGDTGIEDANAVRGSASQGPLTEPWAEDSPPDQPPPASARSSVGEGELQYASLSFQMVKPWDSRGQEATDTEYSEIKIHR

Trypanosoma cruzi = experiment: Trypanosoma cruzi phosphomannomutase and mannose-1-phosphate guanylyltransferase assay; type: functional; settings: 10 µM
[5] = biological target: T2, Arginase-2, mitochondrial (Homo sapiens) (UniProt P78540); experiment: in vitro enzyme assay to detect the production of urea directly proportional to the activity of Arginase II; type: functional; settings: 33.3 µM; further: in the data most compounds retested in dose-response had high values
T2 sequence (whole entry): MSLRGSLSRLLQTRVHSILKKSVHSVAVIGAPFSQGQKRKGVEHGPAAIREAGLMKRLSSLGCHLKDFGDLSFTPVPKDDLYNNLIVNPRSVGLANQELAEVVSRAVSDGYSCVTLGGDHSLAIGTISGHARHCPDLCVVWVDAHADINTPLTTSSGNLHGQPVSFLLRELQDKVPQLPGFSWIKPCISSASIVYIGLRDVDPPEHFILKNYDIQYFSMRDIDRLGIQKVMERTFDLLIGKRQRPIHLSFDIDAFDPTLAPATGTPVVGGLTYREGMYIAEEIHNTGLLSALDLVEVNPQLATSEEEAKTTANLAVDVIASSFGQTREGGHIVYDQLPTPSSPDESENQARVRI

[6] = biological target: T3, Proteasome subunit beta (Trypanosoma cruzi) (UniProt O96673); experiment: Trypanosoma cruzi proteasome chymotrypsin-like activity (TcProtChymo) assay.; further: in the data most compounds retested in dose-response had high values; type: functional; settings: 9.37 µM
T3 sequence (whole entry): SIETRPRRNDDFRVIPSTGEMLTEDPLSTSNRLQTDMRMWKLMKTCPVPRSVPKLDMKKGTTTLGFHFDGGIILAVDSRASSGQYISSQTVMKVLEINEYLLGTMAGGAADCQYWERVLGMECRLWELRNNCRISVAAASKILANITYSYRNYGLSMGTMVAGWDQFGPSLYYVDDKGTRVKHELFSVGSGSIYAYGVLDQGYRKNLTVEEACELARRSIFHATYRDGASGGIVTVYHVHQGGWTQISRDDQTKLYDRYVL

Homo sapiens = species on record: Homo sapiens; experiment: To identify inhibition of the IFN signalling (Jak-Stat) pathway via expression of an eGFP reporter gene under the control of an IFN-stimulated response element (ISRE) containing MxA promoter.; type: functional; settings: 30 µM
[7] = biological target: T4, Tyrosyl-tRNA synthetase, putative (Trypanosoma cruzi (strain CL Brener)) (UniProt Q4DSP6); experiment: Trypanosoma cruzi tyrosyl tRNA synthetase (TcYRS) _High Tyrosine SOP; type: functional; settings: 30 µM; further: in the data most compounds retested in dose-response had high values
T4 sequence (whole entry): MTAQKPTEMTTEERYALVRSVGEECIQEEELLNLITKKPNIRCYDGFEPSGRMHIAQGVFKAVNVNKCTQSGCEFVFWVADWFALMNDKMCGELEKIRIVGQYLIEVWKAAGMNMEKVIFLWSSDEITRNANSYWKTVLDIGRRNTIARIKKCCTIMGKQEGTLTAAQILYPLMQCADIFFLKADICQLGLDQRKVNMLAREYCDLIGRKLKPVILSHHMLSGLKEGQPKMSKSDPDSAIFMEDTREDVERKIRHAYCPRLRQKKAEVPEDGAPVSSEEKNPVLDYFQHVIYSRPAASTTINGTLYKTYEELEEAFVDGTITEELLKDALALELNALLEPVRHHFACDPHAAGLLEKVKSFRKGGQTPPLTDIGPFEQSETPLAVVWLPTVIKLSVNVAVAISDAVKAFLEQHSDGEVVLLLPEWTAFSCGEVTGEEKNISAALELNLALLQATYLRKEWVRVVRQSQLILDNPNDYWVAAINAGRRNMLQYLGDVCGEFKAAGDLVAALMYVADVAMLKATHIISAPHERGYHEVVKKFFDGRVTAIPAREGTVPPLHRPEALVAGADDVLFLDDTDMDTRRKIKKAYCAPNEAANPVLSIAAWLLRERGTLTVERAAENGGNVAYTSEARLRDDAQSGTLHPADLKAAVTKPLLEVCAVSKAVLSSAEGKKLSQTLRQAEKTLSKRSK

[8] = biological target: T4, Tyrosyl-tRNA synthetase, putative (Trypanosoma cruzi (strain CL Brener)); experiment: Trypanosoma cruzi tyrosyl tRNA synthetase (TcYRS) SOP; type: functional; settings: 30 µM
[9] = biological target: Chromo domain-containing protein 1 (Saccharomyces cerevisiae (strain ATCC 204508 / S288c) (Baker's yeast)) (UniProt P32657); experiment: ScCHD-1 Enzyme Inhibition Assay; type: functional; settings: 30 µM; further: in the data most compounds retested in dose-response had high values
Sequence of Chromo domain-containing protein 1 (Saccharomyces cerevisiae (strain ATCC 204508 / S288c) (Baker's yeast)) (P32657 whole entry, the tested form may be a part): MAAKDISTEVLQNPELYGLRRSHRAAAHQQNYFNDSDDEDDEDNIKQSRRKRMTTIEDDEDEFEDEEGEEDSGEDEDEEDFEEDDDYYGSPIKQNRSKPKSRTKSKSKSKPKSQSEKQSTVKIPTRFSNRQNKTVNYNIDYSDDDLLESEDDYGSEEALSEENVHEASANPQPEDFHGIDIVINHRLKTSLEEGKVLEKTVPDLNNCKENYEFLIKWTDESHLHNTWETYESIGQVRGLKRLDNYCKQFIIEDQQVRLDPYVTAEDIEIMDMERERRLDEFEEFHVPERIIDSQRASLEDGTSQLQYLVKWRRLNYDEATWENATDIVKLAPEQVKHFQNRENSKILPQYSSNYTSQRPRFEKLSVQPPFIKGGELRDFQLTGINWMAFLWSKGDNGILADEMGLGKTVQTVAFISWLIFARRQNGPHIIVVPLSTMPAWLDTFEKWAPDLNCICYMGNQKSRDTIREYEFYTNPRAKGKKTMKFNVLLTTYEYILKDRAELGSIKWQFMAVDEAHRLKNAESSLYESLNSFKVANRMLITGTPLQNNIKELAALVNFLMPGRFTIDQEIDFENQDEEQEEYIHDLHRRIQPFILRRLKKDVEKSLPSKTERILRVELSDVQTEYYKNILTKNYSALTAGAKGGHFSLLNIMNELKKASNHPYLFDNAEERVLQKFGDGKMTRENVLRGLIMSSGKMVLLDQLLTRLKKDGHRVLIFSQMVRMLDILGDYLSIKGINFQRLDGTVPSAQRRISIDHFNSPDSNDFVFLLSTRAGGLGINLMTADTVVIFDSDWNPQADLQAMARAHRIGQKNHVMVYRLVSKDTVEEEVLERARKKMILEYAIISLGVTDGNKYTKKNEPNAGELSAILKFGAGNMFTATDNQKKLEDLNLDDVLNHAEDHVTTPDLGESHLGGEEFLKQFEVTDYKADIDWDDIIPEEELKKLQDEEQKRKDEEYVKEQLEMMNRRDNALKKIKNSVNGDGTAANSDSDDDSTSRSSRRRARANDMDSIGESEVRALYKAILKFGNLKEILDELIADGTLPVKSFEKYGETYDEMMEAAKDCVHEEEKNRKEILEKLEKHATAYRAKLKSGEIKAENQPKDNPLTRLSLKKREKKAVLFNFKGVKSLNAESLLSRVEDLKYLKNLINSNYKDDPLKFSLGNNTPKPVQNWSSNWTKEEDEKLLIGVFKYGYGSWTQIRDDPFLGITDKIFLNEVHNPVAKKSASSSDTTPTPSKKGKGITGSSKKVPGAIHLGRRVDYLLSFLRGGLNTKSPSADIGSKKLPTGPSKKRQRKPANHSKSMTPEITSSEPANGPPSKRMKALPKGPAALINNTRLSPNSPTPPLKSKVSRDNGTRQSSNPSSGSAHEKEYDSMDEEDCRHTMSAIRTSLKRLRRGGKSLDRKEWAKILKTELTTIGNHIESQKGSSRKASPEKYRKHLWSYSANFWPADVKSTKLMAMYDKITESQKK

Sequence of Protein translocase subunit SecA (Escherichia coli (strain K12)) (P10408 whole entry): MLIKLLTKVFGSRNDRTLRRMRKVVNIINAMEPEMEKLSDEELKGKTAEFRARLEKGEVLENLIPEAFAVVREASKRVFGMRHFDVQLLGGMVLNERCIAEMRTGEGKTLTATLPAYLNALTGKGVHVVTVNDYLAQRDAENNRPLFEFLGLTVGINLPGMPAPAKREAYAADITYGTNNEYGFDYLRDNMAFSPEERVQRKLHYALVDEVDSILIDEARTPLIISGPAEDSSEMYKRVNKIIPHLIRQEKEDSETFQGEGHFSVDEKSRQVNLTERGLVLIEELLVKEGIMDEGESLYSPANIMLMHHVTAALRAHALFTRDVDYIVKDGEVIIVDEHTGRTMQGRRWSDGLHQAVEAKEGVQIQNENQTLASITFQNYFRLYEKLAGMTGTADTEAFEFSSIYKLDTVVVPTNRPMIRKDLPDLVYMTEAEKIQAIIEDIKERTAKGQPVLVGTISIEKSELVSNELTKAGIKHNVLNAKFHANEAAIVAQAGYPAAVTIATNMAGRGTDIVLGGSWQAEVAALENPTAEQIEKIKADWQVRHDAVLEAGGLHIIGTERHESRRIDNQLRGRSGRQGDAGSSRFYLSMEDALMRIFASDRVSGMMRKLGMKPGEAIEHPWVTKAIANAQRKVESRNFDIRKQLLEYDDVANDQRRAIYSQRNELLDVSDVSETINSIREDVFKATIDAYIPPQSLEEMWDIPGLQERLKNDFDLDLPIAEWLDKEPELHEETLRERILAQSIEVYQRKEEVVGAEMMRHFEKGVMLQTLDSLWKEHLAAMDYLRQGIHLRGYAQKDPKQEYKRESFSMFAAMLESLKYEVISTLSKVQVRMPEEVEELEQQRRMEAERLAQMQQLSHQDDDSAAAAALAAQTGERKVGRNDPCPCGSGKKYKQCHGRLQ

| SMILES | Percent Effect [1] [%] | Percent Effect [2] [%] | Percent Effect [3] [%] | Percent Effect [4] [%] | Percent Effect (Trypanosoma cruzi) [%] | Percent Effect [5] [%] | Percent Effect [6] [%] | Percent Effect (Homo sapiens) [%] | Percent Effect [7] [%] | Percent Effect [8] [%] | Percent Effect [9] [%] |
| --- | --- | --- | --- | --- | --- | --- | --- | --- | --- | --- | --- |
| Cc1ccc(CN(C)C(=O)CN2CCCC2Cn2cccn2)o1 (stereo not given) | 0.121 | 2.7 | -3.95 | 12.4 | 5.99 | 0 | 1.9 | -5.92 | 2.65 | 7.32 | -4.66 |
| COc1ccc(CNC(=O)NCC2CCOC2)c(C(F)(F)F)c1 (stereo not given) | -7.19 | 1.39 | -0.168 | 4.9 | -4.37 | -0.442 | 9.3 | 16.2 | 5.26 | 2.56 | -0.725 |
| CN1CCCN(C(=O)c2ccc3c(c2)nc(N2CCOCC2)n3C)CC1 | -0.416 | 4.17 | -3.77 | -0.695 | -3.6 | -0.883 | 18.2 | 21.6 | 2.1 | 2.56 | -1.63 |
| Cc1cnccc1CN1CC[C@@](C)(O)[C@H](Oc2ccccc2)C1 | -3.92 | 9.46 | 0.664 | -0.228 | 7.51 | -4.41 | 12.9 | -16.3 | 3.23 | 9.09 | -13.2 |
| CC(C)Cc1noc(CN2CCC(NC(=O)c3cccs3)CC2)n1 | -4.22 | 15.6 | 5.36 | 8.56 | 3.64 | -8.28 | 19 | 3.93 | 6.45 | 16.1 | -6.14 |
| CCC(C)N(C)S(=O)(=O)c1ccc(CCNC(C)=O)s1 (stereo not given) | -1.87 | -4.17 | -4.26 | -5.04 | -2.62 | 0.442 | 8.77 | 10.4 | -3.16 | -5.13 | 5.31 |
| CN(CC1CN(Cc2cn3ccsc3n2)CCO1)c1cccnn1 (stereo not given) | -3.37 | 26 | -3.91 | -12.4 | -7.54 | 1.47 | 23.5 | 15 | 4.76 | 21.2 | -26.4 |
| CC(O)CNC(=O)NCc1ccc(N2CCNC(=O)C2)cc1 (stereo not given) | -3.56 | 20.8 | -9.88 | 10.6 | 2.06 | -0.712 | 4.73 | -4.97 | 11.7 | 21.9 | -11.2 |
| CCOc1ccccc1-c1noc(CN2CCCC(O)C2)n1 (stereo not given) | -8.22 | 0 | -0.175 | -2.29 | 7.54 | -1.47 | 1.54 | -2.84 | 0.952 | 7.06 | -13.3 |
| Cc1cnn(C2CCCN(C(=O)c3ccnc(-n4ccnc4)c3)C2)c1 (stereo not given) | -2.31 | 8.86 | 2.83 | 0.259 | -0.513 | 3.66 | 8.23 | 0.141 | 4.17 | 17.7 | -27.2 |
| CC(NC(=O)c1cccs1)C(=O)NCc1ccccc1CN1CCCC1 (stereo not given) | -4.29 | 23.4 | -5.29 | 2.04 | 4.12 | 3.2 | 12.5 | 5.06 | 12.6 | 21.9 | -11.2 |
| CCN1CCN(CC(O)c2ccc(F)cc2)CC1 (stereo not given) | -4.5 | 2.7 | -2.92 | 3.74 | -2.92 | -0.401 | 3.96 | 3.68 | 5.42 | 13.6 | -6.3 |
| CCn1cc(CN2CCCN(C(=O)c3sccc3C#N)CC2)cn1 | -4.12 | 2.53 | -2.86 | -2.29 | -1.04 | -1.14 | -7.94 | -14 | 2.46 | 3.8 | 4.04 |
| Cc1ccc2c(c1)CCC21CCN(C(=O)CO)CC1 | -2.81 | 5.2 | -0.185 | 17.2 | 6.79 | -20.7 | 12.8 | 15.4 | 4.3 | 6.17 | -7.19 |
| NC(=O)C1CCN(C(=O)c2cccc(CN3CCOCC3)c2)CC1 | -0.727 | 6.94 | 4.41 | 25.6 | 4.57 | 2.21 | 0.702 | -3.07 | 1.05 | 0 | 79 |
| Cc1cc(CC(=O)NCc2ccnc(OCC(F)(F)F)c2)no1 | -9.52 | -5.26 | 3.73 | -4.53 | -6.2 | -0.766 | 2.84 | 30.8 | 0.49 | 0 | -5.08 |
| O=C(NCCNc1ccccn1)N1CCSCC1 | -7.13 | 5.41 | 23.3 | -0.67 | -4.43 | 0.802 | 6.67 | 5.29 | 1.48 | 1.24 | -1.12 |
| COCCN1CCN(C(=O)C2CC=CC2)Cc2cccnc21 | -4.04 | 8 | 10.1 | 4.75 | 7.14 | -55.4 | 10.4 | -18.4 | 3.12 | 17.5 | -7.24 |
| CC(C)c1nnc(CN2CCCC2Cn2cncn2)o1 (stereo not given) | -4.03 | 18.2 | -9.21 | 3.1 | 5.99 | 3.92 | 10.3 | -4.77 | 6.8 | 24.4 | -9.98 |
| COc1ccc(OC)c(-c2nc(CN(C)Cc3nncn3C)c(C)o2)c1 | -4.01 | 11 | 12 | -0.646 | -1.57 | 0.909 | 13.7 | -0.225 | 7.53 | 15 | -5.1 |
